# Only some compounds are listed: those with a hit (about 2.3% of all), similar ones and a draw of the others.
# PDI inh: inhibitors of human PDI, primary screen, biochemical, turbidity, single point, plate reader; Protein disulfide-isomerase (Homo sapiens), P07237; AID 588391, 2011; PDI insulin aggregation turbidity, A650, 90 min; 0.052% of 350,000 active; inhibition, % at 10 µM;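 active = mean inhibition across replicates of 30% or more, whatever share of single replicates reach that level; inconclusive = mean inhibition below 30% while every single replicate reaches 30%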
# Rtt109 Vps75: inhibitors of C. albicans Rtt109/Vps75 HAT, primary screen, biochemical, ThioGlo CoA-SH fluorescence, plate reader | AID 540336, 2011 | inhibition, % at 34.9 µM | purified Rtt109/Vps75, 4 h | Histone acetyltransferase RTT109 (Candida albicans (strain SC5314 / ATCC MYA-2876)), … | 0.16% of 330,000 active;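 active = inhibition of at least 50% in every replicate; inconclusive = best replicate reaches 50% inhibition but some replicates fall short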
# SIRT5 inh: SIRT5 desuccinylase inhibitors, primary screen, biochemical, fluorescence imaging, single point, set 5; NAD-dependent protein deacylase sirtuin-5, mitochondrial (Homo sapiens), Q9NXA8; Purified SirT5, succinyl-peptide AMC, trypsin-coupled fluorescence; inhibition, % at 15 µM; 1.1% of 330,000 active; AID 652115, 2013; in the data active = inhibition above about 15%; inconclusive = no clear call, values can overlap the other calls
# Target sequence (Q9NXA8 whole entry, looked up): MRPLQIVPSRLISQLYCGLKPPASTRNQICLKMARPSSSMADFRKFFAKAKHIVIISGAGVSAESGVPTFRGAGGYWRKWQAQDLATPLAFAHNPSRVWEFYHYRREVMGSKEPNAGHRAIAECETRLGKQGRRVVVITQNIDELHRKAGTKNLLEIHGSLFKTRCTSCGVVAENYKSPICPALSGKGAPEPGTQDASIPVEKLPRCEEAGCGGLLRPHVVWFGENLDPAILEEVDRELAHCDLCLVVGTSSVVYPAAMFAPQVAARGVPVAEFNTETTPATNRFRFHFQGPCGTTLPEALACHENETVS
# ERp5 block: inhibitors of ERp5-driven insulin aggregation, primary screen, biochemical, turbidity, absorbance 650 nm, single point; Protein disulfide-isomerase A6 (Homo sapiens), Q15084; 90 min; inhibition, % at 9.99 µM; 0.05% of 350,000 active; AID 651711, 2012;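 active = mean replicate inhibition above about 25%, with every replicate also reaching it, limit read from the data, passing the limit was not always enough; inconclusive = only one of those two criteria met; inactive = neither criterion met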
# DENV2 CPE rescue: inhibitors of DENV2 cytopathic effect, primary screen, cell-based, plate reader, single concentration; DENV2-infected cells, cytopathic effect rescue; CPE inhibition, % at 9.99 µM; 1.7% of 350,000 active; in the data active = CPE inhibition above about 20%, passing the limit was not always enough; inconclusive = no clear call, values can overlap the other calls; tested in BHK-21 cells;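 also: 0% = median of neutral control wells and 100% = median of positive control wells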
# * hit, by the source's call; ? = inconclusive; nt = no result shown; ! = not active in a repeat.
SMILES,PDI inh,Rtt109 Vps75,SIRT5 inh,ERp5 block,DENV2 CPE rescue
O=C(Nc1cc(F)ccc1F)N1CC(=O)N2[C@@H](CO)[C@H](c3ccc(C#CC4CCCCC4)cc3)[C@@H]2C1,nt,nt,18*,-2,-7
O=C(O)CN1C(=O)/C(=C\c2cccc(OCc3ccc(Cl)cc3Cl)c2)SC1=S,13,-4,15*,0,-6
CCCC(=O)Nc1ccc2c(c1)C(=O)N(C)[C@@H]1CC[C@@H](CC(=O)Nc3cn(C)nc3C)O[C@H]1CO2,nt,nt,-4,6,10
CN(C)C(=O)[C@H]1[C@H](CO)[C@H]2Cn3c(ccc(-c4cccc(F)c4)c3=O)[C@H]2N1C(=O)c1cnccn1,nt,nt,0,-2,30*
C[C@@H]1CN([C@@H](C)CO)C(=O)c2cc(-c3ccc(F)cc3)cnc2O[C@H]1CN(C)C(=O)NC1CCCC1,nt,nt,-3,-3,-6
COc1ccc(C)cc1NC(=O)CCNC(=O)Cn1cnc2ccccc2c1=O,-3,0,18*,-1,7
C[C@@H]1CN([C@@H](C)CO)C(=O)c2cc(-c3ccc(F)cc3)cnc2O[C@@H]1CN(C)C(=O)c1ccccc1F,nt,nt,-1,-4,13
CCn1c(/C=C/c2ccc(O)cc2)nc2ccccc2c1=O,-1,5,-3,1,2
C[C@@H]1CN([C@@H](C)CO)C(=O)c2cc(NS(=O)(=O)c3ccc(F)cc3)ccc2O[C@@H](C)CCCCO[C@@H]1CN(C)C(=O)Nc1ccc(C(F)(F)F)cc1,nt,nt,nt,8,-12
Cn1ccc2c(N3CCOCC3)cc3c(c21)C1CCC3O1 (stereo not given),nt,nt,-14,-1,48*
Cc1ccc(-c2cnc3c(c2)C(=O)N([C@@H](C)CO)C[C@@H](C)[C@@H](CN(C)CC2CC2)O3)cc1,nt,nt,16*,-2,-5
Cc1ccc(S(=O)(=O)N[C@@H]2C=C[C@H](CC(=O)NCc3ccc(Cl)c(Cl)c3)O[C@H]2CO)cc1,nt,nt,1,-3,5
O=C1COc2ccc(C(=O)COC(=O)Cc3ccc(Cl)cc3)cc2N1,-2,-3,1,6,-3
CN1C(=O)C(=O)/C(=C(/O)c2ccccc2)C1c1ccc(Br)cc1 (stereo not given),-9,-20,-4,-1,6
CCCNC(=O)N1[C@H](CNC(C)=O)[C@@H](c2ccccc2)[C@@H]1CO,nt,nt,nt,nt,30*
COc1cc2c(cc1OC)C(C)N(C(=O)c1sccc1C)CC2 (stereo not given),-2,-6,5,nt,-2
C[C@H]1CN([C@@H](C)CO)C(=O)c2cc(N(C)C)ccc2O[C@H]1CN(C)S(C)(=O)=O,nt,nt,-1,0,7
COc1ccc(S(=O)(=O)Nc2ccc3c(c2)C(=O)N([C@H](C)CO)C[C@H](C)[C@@H](CN(C)C(=O)CCCN(C)C)OCCCC[C@H](C)O3)cc1,nt,nt,1,12,-13
COc1ccc(NC(=O)Nc2ccc3c(c2)OC[C@@H](C)NC[C@H](C)[C@H](OC)CN(C)C3=O)cc1,nt,nt,-1,7,22*
O=C(O)C1Nc2c(O)cccc2C2C=CCC12 (stereo not given),8,-4,17*,5,-2
C[C@@H]1CN([C@@H](C)CO)C(=O)c2cc(NC(=O)CCCN(C)C)ccc2O[C@@H](C)CCCCO[C@@H]1CN(C)C(=O)Nc1ccc2c(c1)OCO2,nt,nt,-3,-3,5
COC(=O)CCc1c[nH]c2ccc([N+](=O)[O-])cc12,-9,-6,1,0,-4
COc1ccc(C2/C=C\CN(CC3CC3)CC(=O)N2Cc2ccc(F)cc2)cc1 (stereo not given),1,-10,3,2,-4
N#C[C@@H]1[C@@H](c2ccc(C3=CCCCC3)cc2)[C@H](CO)N1C(=O)C1CCOCC1,nt,nt,-3,4,4
Cc1cccc(C)c1NC(=S)NC1CCCCC1,-29,3,1,-3,68*
COc1ccccc1-c1ccc([C@H]2[C@H](C#N)N(C(=O)C3CC3)[C@H]2CO)cc1,nt,nt,5,?,-3
O=C(C[C@@H]1C[C@H]2c3cc(NC(=O)C4CCOCC4)ccc3O[C@H]2[C@H](CO)O1)NCc1ccccn1,nt,nt,5,-5,-5

# Screening results deposited in PubChem by Broad Institute.
